Source: PubChem (several laboratories)
V-ATPase pHluor: regulators of yeast V-ATPase proton transport | S. cerevisiae, pHLuorin cytosolic pH fluorescence | response, % at 10 µM | hit rate 0.37% among 350,000; in the data active = response mostly above about 7.3%, no sharp cut-off; inactive = mostly below about 5.4%; also: actives read high
ATG4B inh: inhibitors of human ATG4B cysteine protease | hit rate 0.51% among 340,000 | ATG4B cleavage of LC3-PLA2, NBD-HPC fluorescence, 1 h | AID 504462 | Q9Y4P1 | inhibition, % at 8.33 µM; in the data active = inhibition above about 40%
Target sequence (Q9Y4P1 whole entry, looked up): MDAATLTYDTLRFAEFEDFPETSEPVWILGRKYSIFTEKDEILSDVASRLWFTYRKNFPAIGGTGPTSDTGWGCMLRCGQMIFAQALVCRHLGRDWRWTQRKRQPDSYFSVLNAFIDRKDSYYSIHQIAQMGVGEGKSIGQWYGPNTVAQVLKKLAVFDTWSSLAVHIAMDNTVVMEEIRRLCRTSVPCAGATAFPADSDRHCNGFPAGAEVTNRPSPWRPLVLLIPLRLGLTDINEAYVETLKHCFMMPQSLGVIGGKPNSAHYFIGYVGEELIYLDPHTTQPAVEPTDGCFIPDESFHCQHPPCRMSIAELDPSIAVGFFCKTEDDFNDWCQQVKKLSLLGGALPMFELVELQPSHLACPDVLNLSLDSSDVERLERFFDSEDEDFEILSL
AI-2 QS modul: Vibrio harveyi AI-2 quorum sensing modulation; activity change, % at 7.5 µM; Vibrio harveyi JMH597 AI-2 luminescence/OD600 ratio, 9 h; active compounds read low; strain lacks LuxN and CqsS sensors; 0 = neutral-control median; hit rate 0.4% among 300,000; AID 2094; in the data active = activity change below about -75%, passing the limit was not always enough; inconclusive = no clear call, values can overlap the other calls;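 also: luminescence divided by OD600 gain over 9 h not by final OD600 alone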
Mot1-301 SUMO: inhibitors of SUMOylation pathway: yeast Mot1-301 growth rescue. S. cerevisiae Mot1-301 growth rescue, ATP luminescence, 38.5C; percent above DMSO median, 100 means doubled. growth rescue, % at 18.8 µM. hit rate 1% among 320,000;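 active = every valid replicate shows activation above 250% relative to neutral control wells; inactive = the rest, any valid replicate at or below 250%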;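 also: OY570 slx delta 5 strain wells were the positive control but not used for scaling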
Efflux pump inh: blocks antifungal efflux pumps in multiplex yeast assay. inhibition, % at 10 µM. hit rate 0.44% among 330,000. AID 485275. S. cerevisiae Candida pump triplex, Nile Red efflux;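 active = plate passing quality check with inhibition over a set limit, or well fluorescence over plate mean plus 4 SD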;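 also: Nile Red retained in pooled yeast measured as flow cytometry median fluorescence; 0% = buffer negative control and 100% = Enniatin B positive control; higher means more Nile Red kept so more efflux inhibition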
JMH597 growth rt: retest: inhibitors of Vibrio harveyi JMH597 growth | shares compounds with AI-2 QS modul | AID 2726 | hit rate 1% among 750 | OD600 absorbance, 9 h; lacks LuxN and CqsS sensors | growth inhibition, % at 7.5 µM;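 active = every replicate shows growth inhibition above 50%; inconclusive = at least half, but not all, replicates pass that cutoff; inactive = fewer than half of replicates pass it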
BB721 lum counter: retest counter-screen: lowers luminescence of constitutive-QS Vibrio harveyi BB721 | 9 h | shares compounds with AI-2 QS modul | AID 2727 | inhibition, % at 7.5 µM | hit rate 95% among 750;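 active = inhibition above about 80% in every replicate, not just on average, limit read from the data; inconclusive = at least half of replicates past the limit, but not all; inactive = fewer than half of replicates past the limit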
BB721 growth rt: retest: blocks Vibrio harveyi BB721 growth; OD600 absorbance, 9 h; AID 2728; hit rate 3% among 750; growth inhibition, % at 7.5 µM; shares compounds with AI-2 QS modul;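 active = every replicate shows growth inhibition above 50%; inconclusive = at least half but not all replicates above 50% inhibition; inactive = under half of replicates above 50% inhibition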
AI-2 QS JMH597: Vibrio harveyi AI-2 signaling luminescence modulation – JMH597 strain, confirmation. Vibrio harveyi JMH597 AI-2 quorum sensing luminescence, 9 h; luxN and CqsS knockout, AI-2 only. AID 2736. hit rate 97% among 750. shares compounds with AI-2 QS modul. inhibition, % at 7.5 µM;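 active = every replicate shows more than 75% inhibition of signal versus neutral control wells; inconclusive = half to three quarters of replicates exceed 75% inhibition; inactive = fewer than half of replicates exceed 75% inhibition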
Active calls of the source: *; ? = inconclusive; · = not tested or not shown. Rows were chosen to be rich in hits. Some 2.5% of all compounds tested hit in one or more screens of this group.

SMILES	V-ATPase pHluor	ATG4B inh	AI-2 QS modul	Mot1-301 SUMO	Efflux pump inh	JMH597 growth rt	BB721 lum counter	BB721 growth rt	AI-2 QS JMH597
CCc1ccc(CCC(=O)Nc2ccc(Br)cc2)o1	-1	20	-91*	2	0	-20	95*	-26	97*
Nn1c(-c2cccc(O)c2)nnc1-c1cccc(O)c1	1	1	·	·	·	·	·	·	·
C=Cn1c(C(=O)O)ccc1-c1ccc(CC)cc1	-2	10	-87*	146	0	26	16	10	100*
Cc1cccc(NC(=O)CN2C(=O)NC(C)(c3ccc4c(c3)OCO4)C2=O)c1 (stereo not given)	-4	-10	-87*	21	0	-5	88*	4	92*
Oc1ccc(C[C@@H]2CNC(=S)N2CCCCC2CCCCC2)cc1	-1	-14	-92*	1	0	1	92*	-20	96*
CCOC(=O)c1sc(NC(=O)COC(=O)c2ccco2)nc1C	1	-5	-89*	10	0	10	97*	-5	98*
CCc1ccc(O)c(-c2cc(C(=O)Nc3cccnc3)[nH]n2)c1	0	-8	-94*	-4	0	-13	97*	3	97*
Cc1cc(=S)nc(-c2ccccn2)[nH]1	-2	-9	4	-3	0	·	·	·	·
Cc1ccc(COC(=O)c2ccc3ccccc3n2)cc1	2	-2	-91*	10	0	9	98*	-12	99*
O=C(NNc1nc2cc3c(cc2s1)OCO3)c1ccccc1	2	4	-91*	278	0	2	98*	20	98*
COc1ccc(CC(=O)Nc2ccc(C(N)=O)cc2)cc1	-1	3	?	-15	0	1	85*	-7	89*
O=C(Nc1ccc(Nc2ccccc2)cc1)c1ccccc1F	0	11	-86*	23	0	38	94*	20	94*
CC(C)CN=CC1=C(O)c2ccccc2C1=O	5	-5	12	-15	0	·	·	·	·
CCOc1ccc(NS(=O)(=O)c2ccc(N)cc2)cc1	-3	-1	?	5	0	34	99*	2	100*
COc1ccccc1Nc1ncnc2nc[nH]c12	4	-7	9	8	0	·	·	·	·
Cn1c(=O)n(C)c2cc(S(=O)(=O)Nc3ccccc3O)ccc21	0	5	15	0	0	·	·	·	·
C[C@@]12C(=O)Nc3ccc(Br)cc3C(=O)N1[C@H]1c3cc(Br)ccc3OC[C@@H]1[C@@H]2c1ccccc1	-4	-1	·	0	1	·	·	·	·
CN(C)S(=O)(=O)c1ccc(NC(=O)CN2CCC(Cc3ccccc3)CC2)cc1	0	-16	-91*	·	1	2	94*	0	96*
CN(C)S(=O)(=O)c1ccc(NC(=O)CN2C(=O)NC3(CCCC3)C2=O)cc1	3	7	-79*	-7	0	9	?	12	82*
CC(=O)c1cccc(NC(=O)CCc2nc3sc4c(c3c(=O)[nH]2)CCCC4)c1	3	5	16	0	0	·	·	·	·
c1cncc(-c2nnc(SCc3cccc4ccccc34)o2)c1	0	0	-96*	17	0	5	99*	0	99*
COc1ccccc1NC(=O)COC(=O)c1c[nH]c(=O)[nH]c1=O	-1	6	18	4	0	·	·	·	·
Brc1ccc(-c2noc3c2-c2nc(-c4ccccc4)sc2CC3)cc1	0	-3	18	-9	0	·	·	·	·
C#CCOCCOCCOCCNc1nc(N2CCN(C(=O)CCCCCCCCCCNC(=O)[C@H](CO)n3cc(CCCCCN)nn3)CC2)nc(N2CCN(C(=O)CCCCCCCCCCNC(=O)[C@H](CCCN=C(N)N)n3cc(C[C@@H](C)CC)nn3)CC2)n1	·	·	·	-24	0	·	·	·	·
Cc1ccc(S(=O)(=O)Nc2nc3ccccc3nc2Nc2cccc(S(=O)(=O)N3CCCC3)c2)cc1	1	-9	25	502	0	·	·	·	·
